Experimental data reported in PubChem BioAssay AID1159580 (chemical genetic matrix, 2015).
“And” between values parts separate entries of the source, which are not always exact repeats. Identical values can stand only once. The campaign covered roughly 5,500 compounds. About 2,000 (36%) were called active. Another 18% or so got no clear call; they are omitted. Rule as the data show it: active = normalized growth mostly below about 0.91 (no sharp cut-off); inconclusive = no clear call, values can overlap the other calls; inactive = mostly above about 0.92. Some of the results follow.

Assay: chemical genetic growth profiling, strain panel (AID 1159580);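 also: tested at 20 µM; growth read once vehicle control cultures reached saturation at 30 °C; 1 = growth at the plate median or of vehicle wells; lower values mean less growth of the strain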
Conditions: growth OD
[1] = S. cerevisiae deletion strains, locus YAL013W, strain DEP1, active compounds read low
[2] = S. cerevisiae deletion strains, locus YBR229C, strain ROT2, active compounds read low
[3] = S. cerevisiae deletion strains, locus YDL101C, strain DUN1, active compounds read low
[4] = S. cerevisiae deletion strains, locus YDL134C, strain PPH21, active compounds read low
[5] = S. cerevisiae deletion strains, locus YDR150W, strain NUM1, active compounds read low
[6] = S. cerevisiae deletion strains, locus YGR078C, strain PAC10, active compounds read low
[7] = S. cerevisiae deletion strains, locus YGR229C, strain SMI1, active compounds read low
[8] = S. cerevisiae deletion strains, locus YHR030C, strain SLT2, active compounds read low
[9] = S. cerevisiae deletion strains, locus YJR043C, strain POL32, active compounds read low
[10] = S. cerevisiae deletion strains, locus YJR075W, strain HOC1, active compounds read low
[11] = S. cerevisiae deletion strains, locus YKL190W, strain CNB1, active compounds read low
[12] = S. cerevisiae deletion strains, locus YLR039C, strain RIC1, active compounds read low
[13] = S. cerevisiae deletion strains, locus YLR262C, strain YPT6, active compounds read low
[14] = S. cerevisiae deletion strains, locus YMR263W, strain SAP30, active compounds read low
[15] = S. cerevisiae deletion strains, locus YNL153C, strain GIM3, active compounds read low
[16] = S. cerevisiae deletion strains, locus YNL322C, strain KRE1, active compounds read low
[17] = S. cerevisiae deletion strains, locus YOL006C, strain TOP1, active compounds read low
[18] = S. cerevisiae deletion strains, locus YPL055C, strain LGE1, active compounds read low
[19] = S. cerevisiae deletion strains, locus YPL241C, strain CIN2, active compounds read low
[20] = S. cerevisiae strains, strain wild type, active compounds read low

Measured: normalized growth

O=C(O)c1cc(C(F)(F)F)ccc1F
inactive: [1] 0.999 | [2] 0.982 | [3] 0.961 | [4] 0.989 | [5] 1 | S. cerevisiae deletion strains, locus YEL061C, strain CIN8, active compounds read low 0.997 | [6] 0.975 | [7] 1 | [8] 0.964 | S. cerevisiae deletion strains, locus YHR087W, strain rtc3, active compounds read low 0.973 | S. cerevisiae deletion strains, locus YJL187C, strain SWE1, active compounds read low 0.998 | [9] 0.995 | [10] 1 | [11] 1 | [12] 0.991 | S. cerevisiae deletion strains, locus YLR058C, strain SHM2 (second series), active compounds read low 0.983 | S. cerevisiae deletion strains, locus YLR085C, strain ARP6, active compounds read low 1.02 | [13] 0.979 | S. cerevisiae deletion strains, locus YML094W, strain GIM5, active compounds read low 0.916 | S. cerevisiae deletion strains, locus YMR219W, strain ESC1, active compounds read low 0.999 | [14] 1.01 | [15] 1.02 | S. cerevisiae deletion strains, locus YNL298W, strain CLA4 (second series), active compounds read low 0.996 | [16] 0.99 | S. cerevisiae deletion strains, locus YNR030W, strain Alg12, active compounds read low 0.982 | [17] 0.987 | [18] 1.01 | [19] 0.929 | S. cerevisiae deletion strains, locus YPR135W, strain CTF4, active compounds read low 0.905 | [20] 0.979

NCCCC(N)(C(=O)O)C(F)F (stereo not drawn)
inactive: S. cerevisiae deletion strains, locus YAL040C, strain CLN3, active compounds read low 0.996 | S. cerevisiae deletion strains, locus YCL061C, strain MRC1 (second series), active compounds read low 1 | S. cerevisiae deletion strains, locus YDR363W, strain ESC2, active compounds read low 0.981 | S. cerevisiae deletion strains, locus YER002W, strain NOP16, active compounds read low 0.996 | [6] 1.01 | [14] 0.994 | [15] 1.02 | S. cerevisiae deletion strains, locus YNL175C, strain NOP13, active compounds read low 1 | S. cerevisiae deletion strains, locus YNL197C, strain WHI3, active compounds read low 0.983 | S. cerevisiae deletion strains, locus YNL224C, strain SQS1, active compounds read low 1.01 | [16] 0.986 | S. cerevisiae deletion strains, locus YOR083W, strain WHI5 (second series), active compounds read low 1.01 | [19] 1

OCC(S)CS (stereo not drawn)
active: [9] 1.3 [resistant] | S. cerevisiae deletion strains, locus YOR069W, strain VPS5, active compounds read low 1.14 [resistant]
inactive: [1] 0.987 | S. cerevisiae deletion strains, locus YBR021W, strain FUR4, active compounds read low 0.999 | [2] 0.96 | S. cerevisiae deletion strains, locus YCL029C, strain bik1, active compounds read low 0.983 | S. cerevisiae deletion strains, locus YDL035C, strain GPR1, active compounds read low 0.979 | S. cerevisiae deletion strains, locus YDL074C, strain BRE1, active compounds read low 0.963 | [3] 0.985 | [4] 0.976 | S. cerevisiae deletion strains, locus YDL185W, strain tfp1, active compounds read low 0.935 | S. cerevisiae deletion strains, locus YDL192W, strain arf1, active compounds read low 0.964 | S. cerevisiae deletion strains, locus YDR101C, strain arx1, active compounds read low 0.978 | [5] 0.981 | S. cerevisiae deletion strains, locus YDR162C, strain NBP2, active compounds read low 0.966 | S. cerevisiae deletion strains, locus YDR318W, strain mcm21, active compounds read low 1 | S. cerevisiae deletion strains, locus YDR388W, active compounds read low 0.982 | S. cerevisiae deletion strains, locus YDR502C, strain sam2, active compounds read low 0.974 | S. cerevisiae deletion strains, locus YER110C, active compounds read low 0.983 | S. cerevisiae deletion strains, locus YER155C, strain BEM2, active compounds read low 0.999 | S. cerevisiae deletion strains, locus YER167W, strain BCK2, active compounds read low 1.02 | S. cerevisiae deletion strains, locus YGL078C, strain dbp3, active compounds read low 0.992 | S. cerevisiae deletion strains, locus YGL086W, strain mad1, active compounds read low 1.01 | S. cerevisiae deletion strains, locus YGL248W, strain PDE1, active compounds read low 0.972 | [6] 0.972 | S. cerevisiae deletion strains, locus YGR135W, strain pre9, active compounds read low 0.962 | [7] 0.986 | S. cerevisiae deletion strains, locus YGR252W, strain gcn5, active compounds read low 0.949 | [8] 1.01 and 0.959 | S. cerevisiae deletion strains, locus YHR079C, strain IRE1 (second series), active compounds read low 1.01 | S. cerevisiae deletion strains, locus YHR079C, strain IRE1, active compounds read low 0.931 | S. cerevisiae deletion strains, locus YHR094C, strain hxt1, active compounds read low 0.98 | S. cerevisiae deletion strains, locus YHR129C, strain ARP1, active compounds read low 1 | S. cerevisiae deletion strains, locus YHR200W, strain rpn10, active compounds read low 0.974 | S. cerevisiae deletion strains, locus YIL066C, strain RNR3, active compounds read low 0.967 | S. cerevisiae deletion strains, locus YIL073C, strain SPO22, active compounds read low 1.03 | S. cerevisiae deletion strains, locus YIL125W, strain kgd1, active compounds read low 0.966 | S. cerevisiae deletion strains, locus YIR030C, strain dcg1, active compounds read low 0.989 | S. cerevisiae deletion strains, locus YJL095W, strain BCK1, active compounds read low 1.01 and 0.978 | S. cerevisiae deletion strains, locus YJL134W, strain LCB3, active compounds read low 0.994 | S. cerevisiae deletion strains, locus YJL168C, strain set2, active compounds read low 0.984 | S. cerevisiae deletion strains, locus YJL187C, strain SWE1 (second series), active compounds read low 0.973 | S. cerevisiae deletion strains, locus YJR066W, strain TOR1, active compounds read low 0.933 | [10] 0.974 | S. cerevisiae deletion strains, locus YKL009W, strain mrt4, active compounds read low 1 | S. cerevisiae deletion strains, locus YKL068W, active compounds read low 0.984 | S. cerevisiae deletion strains, locus YKL085W, strain MDH1 (second series), active compounds read low 1.04 | S. cerevisiae deletion strains, locus YKL085W, strain MDH1, active compounds read low 1.04 | [11] 0.985 | S. cerevisiae deletion strains, locus YKR001C, strain vps1, active compounds read low 0.978 | [12] 1 | S. cerevisiae deletion strains, locus YLR058C, strain SHM2, active compounds read low 0.984 | S. cerevisiae deletion strains, locus YLR102C, strain apc9, active compounds read low 0.979 | S. cerevisiae deletion strains, locus YLR113W, strain HOG1, active compounds read low 1.02 | [13] 0.996 | S. cerevisiae deletion strains, locus YLR268W, strain sec22, active compounds read low 0.955 | S. cerevisiae deletion strains, locus YLR330W, strain CHS5, active compounds read low 1.01 | S. cerevisiae deletion strains, locus YLR342W, strain FKS1 (second series), active compounds read low 1.01 | S. cerevisiae deletion strains, locus YLR371W, strain rom2, active compounds read low 0.986 | S. cerevisiae deletion strains, locus YLR418C, strain cdc73, active compounds read low 0.941 | S. cerevisiae deletion strains, locus YML016C, strain PPZ1, active compounds read low 1 | S. cerevisiae deletion strains, locus YML032C, strain rad52, active compounds read low 0.973 | S. cerevisiae deletion strains, locus YML124C, strain tub3, active compounds read low 0.989 | S. cerevisiae deletion strains, locus YMR078C, strain ctf18, active compounds read low 0.995 | S. cerevisiae deletion strains, locus YMR223W, strain ubp8, active compounds read low 0.999 | [14] 0.974 | S. cerevisiae deletion strains, locus YMR307W, strain GAS1, active compounds read low 1.08 | S. cerevisiae deletion strains, locus YNL067W, strain RPL9B, active compounds read low 0.964 | S. cerevisiae deletion strains, locus YNL128W, strain TEP1, active compounds read low 0.974 | [15] 0.973 | S. cerevisiae deletion strains, locus YNL183C, strain NPR1, active compounds read low 0.97 | S. cerevisiae deletion strains, locus YNL233W, strain BNI4, active compounds read low 1 | S. cerevisiae deletion strains, locus YNL250W, strain rad50, active compounds read low 0.973 | S. cerevisiae deletion strains, locus YNL271C, strain bni1, active compounds read low 0.988 | S. cerevisiae deletion strains, locus YNL298W, strain CLA4, active compounds read low 0.978 | S. cerevisiae deletion strains, locus YNL307C, strain MCK1, active compounds read low 0.998 | [16] 0.978 | S. cerevisiae deletion strains, locus YNR052C, strain pop2, active compounds read low 0.987 | [17] 0.849 | S. cerevisiae deletion strains, locus YOL012C, strain htz1 0.787 | S. cerevisiae deletion strains, locus YOL147C, strain pex11, active compounds read low 0.987 | S. cerevisiae deletion strains, locus YOR061W, strain CKA2, active compounds read low 0.969 | S. cerevisiae deletion strains, locus YOR136W, strain idh2, active compounds read low 0.992 | S. cerevisiae deletion strains, locus YOR144C, strain elg1, active compounds read low 0.976 | S. cerevisiae deletion strains, locus YOR184W, strain ser1, active compounds read low 0.996 | S. cerevisiae deletion strains, locus YOR231W, strain MKK1, active compounds read low 0.921 | S. cerevisiae deletion strains, locus YOR316C, strain cot1, active compounds read low 0.979 | [18] 0.955 | S. cerevisiae deletion strains, locus YPL256C, strain CLN2, active compounds read low 1.01 | S. cerevisiae deletion strains, locus YPR119W, strain clb2, active compounds read low 0.994 | S. cerevisiae deletion strains, locus YPR141C, strain kar3, active compounds read low 0.967 | S. cerevisiae deletion strains, locus YPR163C, strain tif3, active compounds read low 0.988 | S. cerevisiae deletion strains, locus YPR167C, strain met16, active compounds read low 0.968 | S. cerevisiae deletion strains, strain wtn01, active compounds read low 0.961 | [20] 0.99
